Experimental data as given in PubChem BioAssay AID1851 (National Center for Advancing Translational Sciences (NCATS), 2009).
Among all 16,000 compounds or so, about 2,600 (16%) were called active. Inconclusive results (about 20%) are left out. The list is a sample of the results. A number with no mark means an inactive call. Calls come from the whole dose curve; as a rule, active = well fitted curve in the direction sought with a large enough effect; inconclusive = small, poorly fitted or top-dose-only effect, or effect the other way; inactive = no such curve, though single readings can be large or run the other way.

Target: Cytochrome P450 2D6 (Homo sapiens) (UniProt P10635)
Sequence (P10635 whole entry, looked up): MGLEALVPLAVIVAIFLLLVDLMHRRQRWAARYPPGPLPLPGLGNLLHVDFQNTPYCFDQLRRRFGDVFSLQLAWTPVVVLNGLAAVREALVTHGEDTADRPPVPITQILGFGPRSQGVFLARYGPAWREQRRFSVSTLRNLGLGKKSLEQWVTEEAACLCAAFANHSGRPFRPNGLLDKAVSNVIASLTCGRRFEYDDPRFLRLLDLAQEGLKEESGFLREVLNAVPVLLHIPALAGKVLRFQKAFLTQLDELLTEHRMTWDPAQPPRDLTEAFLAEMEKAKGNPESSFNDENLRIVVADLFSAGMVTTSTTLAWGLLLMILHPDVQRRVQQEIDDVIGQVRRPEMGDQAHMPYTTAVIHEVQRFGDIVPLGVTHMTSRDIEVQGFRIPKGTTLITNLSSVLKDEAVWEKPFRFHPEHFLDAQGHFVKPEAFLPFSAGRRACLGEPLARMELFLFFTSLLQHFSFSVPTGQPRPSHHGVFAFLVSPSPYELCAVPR
Assay: Cytochrome panel assay with activity outcomes
Settings: recombinant CYP, pro-luciferin dealkylation, luminescence, p450-cyp2d6; series mostly up to 57.1 µM; activity, negative = inhibition: at the top concentration
% is set by controls: 0 for no effect and ±100 for the full control effect.

Structure (SMILES)	activity, negative = inhibition	AC50
CC(C)CO/N=C1/C[C@@H](O)[C@@H](O)[C@@H]2[C@@H]3C(=O)N(Cc4ccc5c(c4)OCO5)C(=O)[C@H]3CC[C@@H]12	-15.9% [at 11.4 µM]	–
Cc1cc(Br)cc(C)c1OCCCCN(C)C	–	2 µM (active)
NC(=O)Cn1c(=O)n(Cc2ccco2)c(=O)c2c3c(sc21)CCCCC3	–	inactive
CN(CCO)Cc1ncccc1O	-1.69% [at 11.4 µM]	–
Cc1cc(NC(=O)CCCC(=O)OCC(F)(F)C(F)F)cc(C)c1C(=O)O	12.6%	–
CN(Cc1ccccc1)S(=O)(=O)c1ccc(OCC(=O)N2CCOCC2)cc1	8.83%	–
O=c1c(-c2ccc(F)c(F)c2)nc2cncnc2n1-c1ccccc1	-7.35%	–
COC(=O)[C@@H]1CC[C@H](C)[C@@H](c2ccc(C)cc2)N1C(=O)c1ccc(/C=N\OCC[C@@H]2C=C[C@H](OC(C)=O)[C@H](COC(C)=O)O2)cc1	6.79% [at 11.4 µM]	–
Cc1cc(Cl)ccc1NC(=O)CN1CCC(C(O)(c2ccccc2)c2ccccc2)CC1	–	14.1 µM (active)
CN(/C=C/C(=O)C(F)(F)F)Cc1ccccc1	0.82%	–
COc1ccc(COC(=O)N/N=C(\C)CC(=O)Nc2c(C)cc(C)cc2C)cc1	-17.7%	–
Cc1cc(C)c(C#N)c(SCc2cc3c(cc2Cl)OCO3)n1	–	8.91 µM (active)
C=C(C)C(=O)N1CC2(CC(c3cccc(NC(=O)c4ccccc4)c3)=NO2)C[C@@H]1C(N)=O (some centres undefined)	-3.06%	–
CCN1CCc2nc(NC(=O)c3ccc4c(c3)OCCO4)sc2C1	-12.3%	–
CC(C)CC1NC(=S)N(C2CCCCC2)C1=O (centres undefined)	4.01%	–
O=C(CNC(=O)c1ccco1)OC(C(=O)c1ccccc1)c1ccccc1 (centres undefined)	-7.29%	–
CCn1c(=N)c(S(=O)(=O)c2ccc(F)cc2)cc2c(=O)n3ccccc3nc21	–	0.794 µM (active)
Cc1oc(-c2cccc(Cl)c2)[n+]([O-])c1C	-3.1%	–
COc1ccc(S(=O)(=O)N2CC3CCCN3c3ccc(C(F)(F)F)cc32)cc1 (centres undefined)	-19.1%	–
CN(C)c1ncc2nc(-c3cc(F)cc(F)c3)c(=O)n(Cc3ccc(F)cc3)c2n1	10%	–
O=c1n(-c2ccccc2)c(=O)n2n1CC[C@H]1/C(=N\OCc3ccccc3)[C@H]3O[C@@H]3[C@@H](O)[C@@H]12	10.4% [at 11.4 µM]	–
Cc1ccc(S(=O)(=O)N2CCN(Cc3ccccc3C(F)(F)F)CC2)cc1	–	10 µM (active)
CN1CCN(CCc2ccc(Cl)c(Cl)c2)CC1	–	12.6 µM (active)
CCOC(=O)c1c(NC(=O)CCC(=O)N2CCOCC2)sc2c1CC(C)(C)OC2	-6.11%	–
Cc1ccc(S(=O)(=O)N[C@H](C(=O)O)C(C)C)cc1	3.72% [at 11.4 µM]	–
O=C(NCc1cccnc1)C1COc2ccccc2O1 (centres undefined)	-9.88%	–
CCN(CC)c1ccc(NC(=O)CSc2nnc3nc(C)cc(C)n23)cc1	12.6%	–
CC[C@@]1(O)C(=O)OCc2c1cc1n(c2=O)Cc2cc3c(CN(C)C)c(O)ccc3nc2-1	-7.02% [at 11.4 µM]	–
COc1ccc(-n2c(=O)[nH]cc(C(=O)Nc3ccc4c(c3)OCCO4)c2=O)cc1	3.8%	–
